# Screening data as filed in PubChem BioAssay.
# An excerpt weighted towards active compounds, which were near 5.6% of everything screened.
# PKM2 activator = increases activity of human pyruvate kinase M2; P14618; purified PKM2, Kinase-Glo ATP luminescence, activation; response scale: 0% is enzyme alone, no compound; Potency, µM (doses to about 57.5 µM), for the others: at the top dose activation, actives largely listed as activators; actives 0.34% (n = 260,000); note: potency is the fitted concentration of half-maximal effect; nearly all actives have a fitted effect of over 55% in size
#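 Purified hPK-M2 (>95% pure) converted ADP (0.1 mM final) to ATP with 0.5 mM PEP in 50 mM imidazole pH7.2, KCl, MgCl2, Tween 20, BSA; 1 h at room temperature. ATP detected by Kinase-Glo luminescence.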
# CtBP-E1A blk = inhibitors of CtBP/E1A interaction. AlphaScreen GST-E1A/His-CtBP binding, 1536-well; active compounds read low. activity change, % (test concentration not listed). actives 0.49% (n = 340,000); in the data active = activity change below about -65%; inconclusive = mostly about -30% to -63%
#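 Homogeneous bead-based format: GST-tagged E1A captured on glutathione donor beads, His-tagged CtBP on nickel acceptor beads; compounds precede bead addition by 2 h at 37 °C.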
# RORg inh = ROR gamma (mouse) transcription inhibition; Potency, µM (series often up to 53.6 µM), without a hit: at the top dose activity change, negative = inhibition, most hits filed as inhibitors; actives 5.4% (n = 310,000); P51450; Drosophila S2 Gal4-RORgamma UAS-luciferase reporter, 20 h; note: potency is the fitted concentration of half-maximal effect; nearly all actives have a fitted effect of over 60% in size
# Target sequence (P51450 whole entry, looked up, the tested form may be a part): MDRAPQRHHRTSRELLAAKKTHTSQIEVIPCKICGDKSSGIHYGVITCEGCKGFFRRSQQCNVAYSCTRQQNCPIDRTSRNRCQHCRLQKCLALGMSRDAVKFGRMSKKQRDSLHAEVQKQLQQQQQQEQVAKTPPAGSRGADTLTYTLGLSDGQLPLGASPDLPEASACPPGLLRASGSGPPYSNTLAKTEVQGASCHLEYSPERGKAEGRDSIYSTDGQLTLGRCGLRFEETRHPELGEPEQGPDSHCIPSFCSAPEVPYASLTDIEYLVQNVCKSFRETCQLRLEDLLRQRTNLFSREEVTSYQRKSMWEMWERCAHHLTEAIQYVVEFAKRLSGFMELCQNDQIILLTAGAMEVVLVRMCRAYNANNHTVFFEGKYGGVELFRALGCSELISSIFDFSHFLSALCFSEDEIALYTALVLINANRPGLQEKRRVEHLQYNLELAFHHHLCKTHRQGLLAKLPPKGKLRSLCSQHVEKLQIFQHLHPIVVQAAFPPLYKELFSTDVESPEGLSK
#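 Drosophila Schneider cells stably carrying a metallothionein-driven Gal4 DBD–ROR gamma fusion and a UAS-Photinus luciferase reporter were exposed to compound for 1 hr, then induced with copper sulfate (700 uM final) for 20 hr at ambient temperature before luminescence reading.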
# Gal4-VP16 FLuc = counter-screen for ROR gamma inhibitors: Gal4-VP16 reporter; Drosophila S2 Gal4-VP16 UAS-luciferase, luminescence, 20 h; Potency, µM (top dose mostly 53.6 µM), inactives show at the highest dose activity, negative = inhibition, actives largely listed as inhibitors; actives 3.5% (n = 310,000); AID 2546;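 note: Gal4-VP16 expression switched on by copper sulfate through the metallothionein promoter; potency is the fitted concentration of half-maximal effect; nearly all actives have a fitted effect of over 50% in size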
# Six1-Eya2 inh = blocks human Six1 binding to Eya2. activity change, % (no concentration beside the values). AID 651725. actives 0.56% (n = 360,000). AlphaScreen GST-Six1/His-Eya2 binding, biochemical; active compounds read low; in the data active = activity change below about -65%; inconclusive = mostly about -30% to -63%
#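 Six1/Eya2 binding was read as AlphaScreen signal after compounds were pinned into GST-Six1 plus His-tagged Eya2 (5X stock 250/500 nM) in pH 8.0 Tris/NaCl/TCEP buffer, beads added, then incubated 1 h, 37 C, dark.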
# * hit, by the source's call; ? = inconclusive; nt = not tested or not shown; ! = repeats disagree; [ ] = dose if it differs, or a comment. Unless noted, calls come from the whole dose curve; as a rule, active = well fitted curve in the direction sought with a large enough effect; inconclusive = small, poorly fitted or top-dose-only effect, or another doubt; inactive = no such curve, though single readings can be large; an effect the other way counts as inactive or inconclusive. % is set by controls: 0 for no effect and ±100 for the full control effect.
SMILES,PKM2 activator,CtBP-E1A blk,RORg inh,Gal4-VP16 FLuc,Six1-Eya2 inh
O=S(=O)(CCSc1nc2ccccc2s1)c1nc2ccccc2s1,12.1%,3.8,7.08µM*,15.8µM*,3.4
CCCn1nnnc1NC(=O)c1cc(Cl)ccc1Cl,-1.5%,2.7,1.58µM*,2.24µM*,2.2
S=C(NCC1CCCCC1)Nc1ccc(Oc2ccccc2)cc1,4.8%,-5.0,2.82µM*,5.01µM*,-14.9
CC(C)COC(=O)N1C(COCc2ccccc2)CCC=CS1(=O)=O (stereo not drawn),nt,nt,?,15.5%,nt
CCCCN=Cc1c(C)[nH]n(-c2ccccc2)c1=S,-16.0%,-5.9,0.631µM*,2.51µM*,-14.6
S=c1[nH]nc(CSc2nc3ccccc3s2)o1,-3.9%,-0.3,14.1µM*,?,-3.4
Cc1cccc(/C=N/NC(=O)c2ccc(Br)cc2)c1,0.2%,1.0,17.8µM*,-20.1%,-1.6
CC(C)c1ccc(N2C(=O)CC(NNC(=O)c3cccnc3)C2=O)cc1 (stereo not drawn),-0.3%,0.0,9.8%,?,0.0
O=C(NCc1ccccc1)c1ccccc1NC(=O)C1CCCCC1,-1.7%,3.1,10.8%,3.9%,5.8
OCCC1CN(C2CCC2)CCN1Cc1ccc(F)c(F)c1 (stereo not drawn),-2.1%,-16.7,-4.7%,3.8%,-1.1
COC(=O)c1ccc2c(=O)n(CC3CCCO3)c(SCC(=O)Nc3ccc(OC)cc3OC)nc2c1 (stereo not drawn),-12.6%,11.1,3.6%,0.5%,1.7
Cc1nc(N/N=C/c2ccc(O)cc2O)cc(N2CCOCC2)n1,10.7%,-93.4*,?,-14.0%,-78.7*
O=C(NCC1CCCCC1)c1cc2ccccc2cc1O,0.7%,-4.2,37.8%,?,-1.5
COC(=O)c1ccc(NC(=S)NCCC2=CCCCC2)cc1,1.9%,4.3,-7.6%,0.8%,0.7
CCNC(=O)Oc1ccc[nH]c1=O,-12.9%,nt,23.7%,?,-2.6
CCN(CCO)C1CC(=O)N(c2ccccc2C)C1=O (stereo not drawn),?,8.3,3.98µM*,3.55µM*,-2.3
O=C(NCCNCc1ccccn1)c1ccco1,-5.3%,?,8.9%,-5.3%,?
O=C1CCc2cc(S(=O)(=O)NCCc3ccccc3)cc3c2N1CC3,nt,-1.7,nt,nt,-3.2
COc1ccc(C(=O)NCC(=O)N/N=C/c2cccc(OC(=O)c3ccco3)c2)cc1OC,2.2%,7.9,-9.5%,28.6%,1.3
COc1cccc(/C=N/NC(=O)c2ccc(OCc3cccc(Br)c3)cc2)c1,-4.9%,0.4,14.1µM*,-0.6%,-2.5
Cc1n[nH]c(=S)n1-c1cccc(Cl)c1,-20.6%,2.0,11.2µM*,?,8.0
O=C(/C=C\c1ccccc1)Oc1cccc2cccnc12,-0.5%,nt,1.41µM*,3.16µM*,-67.3*
S=c1[nH]nc(-c2ccc(Cl)cc2Cl)n1-c1ccc(Cl)cc1,-13.0%,1.6,6.31µM*,?,-3.9
O=C(CCN1CCOCC1)NNC(=S)NC(=O)c1ccc(Br)cc1,-2.7%,11.6,11.2µM*,?,-4.5
Cc1ccc(/C=N/NC(=O)c2cccc3ccccc23)o1,8.2%,3.2,0.0%,?,-4.8
SMILES,PKM2 activator,CtBP-E1A blk,RORg inh,Gal4-VP16 FLuc,Six1-Eya2 inh
Cc1ccc(CNC(=O)C(N=C2NS(=O)(=O)c3ccccc32)C(C)C)cc1 (stereo not drawn),nt,5.5,nt,nt,2.9
C=CCn1c(-c2sc3nc(C)cc(C)c3c2N)n[nH]c1=S,4.3%,-0.1,?,-3.7%,-17.0
CCc1ccccc1NC1Nc2cc(C)nn2S1 (stereo not drawn),-0.8%,0.2,5.62µM*,12.6µM*,-3.3
Cc1ccccc1CN1CCN(c2nc3ccccc3s2)CC1,nt,7.4,5.5%,26.9%,-0.5
C[C@H](CO)N1C[C@H](C)[C@@H](CN(C)Cc2ccncc2)Oc2c(NS(=O)(=O)c3ccc(F)cc3)cccc2C1=O,nt,-0.5,nt,nt,-0.9
CCOC(=O)/C=C/c1cnn(-c2ccccc2)c1,9.7%,11.7,?,?,2.7
Cc1ccc(C)c(NCc2n[nH]c(=S)n2-c2ccccc2)c1,-0.2%,2.6,-19.7%,-4.9%,2.2
CCN(Cc1ccccc1)S(=O)(=O)c1ccc(C(=O)Nc2nnc(C)o2)cc1,0.7%,-29.6,0.562µM*,0.562µM*,-19.7
C=C(C)CNC(=S)N/N=C/c1ccc([N+](=O)[O-])cc1,-1.4%,9.4,1.12µM*,4.47µM*,-0.1
CCCCCN(C(=O)NC(=O)Nc1nncs1)S(C)(=O)=O,-1.1%,4.9,11.2µM*,-0.8%,0.5
COc1ccccc1-c1nnc(NC(=O)Cc2ccccc2)o1,8.5%[0.46 µM],nt,2µM*,3.16µM*,-27.0
CCCCC1=NN2C(=N)CC(=O)N=C2S1,6.9%,-2.5,10µM*,0.7%,-6.8
O=C1CCCc2c1sc1nc3n(c(=O)c21)CCCCC3,-1.0%,-1.7,?,-7.6%,-1.8
CCOc1cc(NC(=O)c2ccccn2)c(OCC)cc1NC(=O)c1ccccc1,-3.5%,12.9,2.4%,-2.8%,-4.6
CCS(=O)(=O)CCSc1nc(C)cc(C)c1C#N,7.7%,12.7,-24.0%,-1.1%,1.7
COc1cccc(N2CCN(C(=S)NCCc3ccccc3)CC2)c1,13.0%,-5.2,25.1µM*,?,-11.9
COc1cccc(N2CCN(C(=S)Nc3ccc(F)cc3)CC2)c1,-0.8%,nt,-40.7%,-1.0%,-2.5
COc1ccc(C(=O)Nc2sc(C(=O)N(C)C)c(C)c2C#N)cc1[N+](=O)[O-],-12.7%,-19.4,?,15.8µM*,-3.0
O=C(NN=C1CCC(=NNC(=O)c2ccccn2)CC1)c1ccccn1,-4.6%,-75.1*,-15.1%,1.8%,-67.5*
CCOc1cc(/C=N/Nc2nc(C)cc(=O)[nH]2)ccc1O,nt,?,37.9%,-9.6%,?
